{"source": "PubChem BioAssay (NCATS)", "note": "Records with an inconclusive call do not appear. Activity calls are given as the source filed them. The call rests on the fitted dose curve; in most records, active means well fitted cell-killing curve with a large enough effect; inconclusive means small, poorly fitted or top-dose-only effect; inactive means no such curve, though single readings can be large or run the other way. Potency means the concentration at half of the fitted maximal effect.", "data": [{"assay": "qHTS of pediatric cancer cell lines to identify multiple opportunities for drug repurposing: Primary screen for Saos-2 cells (AID 1347097); further: nearly all actives have a fitted effect of over 40% in size", "conditions": "Saos-2 viability, CellTiter-Glo ATP luminescence, 48 h; series mostly up to 46 µM", "description": "Drug repurposing or repositioning has been offered as a strategy for drug development in oncology programs. This approach has special potential for childhood cancers and other rare or orphan diseases, where the expected return on new drug development has been a disincentive to pharmaceuticals. […] In this project we exploit the poly-pharmacology of drugs to discover new indications via phenotypic screening of a panel of 19 well-characterized cell lines derived from solid tumors seen in children and adolescents. The goal is to identify approved drugs with previously unrecognized anticancer properties that has the potential to reveal new mechanisms and biological processes involved in carcinogenesis or drug resistance. We employed a titration-based paradigm (quantitative high-throughput screening or qHTS), where all compounds were tested at multiple concentrations for their effect on cell viability. Concentration-response curves (CRCs) were derived directly from the primary screen, and both potency and efficacy values were used to identify compounds with robust bioactivity profiles. We screened the NIH Chemical Genomics Center (NCGC) Pharmaceutical Collection (NPC) and Mechanism Interrogation Plate (MIPE) small molecule collections of approved and investigational compounds against these cell lines; and measured metabolically active cells after 48 hours of compound treatment as a proxy for cell viability. […] Assay Submitter: Nathalia J. Martinez, National Center for Advancing Translational Sciences, National Institutes of Health, Rockville, MD, USA; email: natalia.martinez@nih.gov Shen, M et al. Quantitative high-throughput phenotypic screening of pediatric cancer cell lines identifies multiple opportunities for drug repurposing. Oncotarget 2017 Dec 19;9(4):4758-4772. PMID 29435139.\nThe cells were obtained from University of North Carolina (UNC), Pediatric Preclinical Testing Program (PPT), and Coriell Institute (CI). qHTS cell viability assay: Cells were assayed in growth media at a density of 500-1,000 cells/well. Five microliters of cells were dispensed into 1,536-well, white, solid-bottom, TC-treated plates (Greiner Bio One) using a multidrop dispenser and incubated at 37 degrees C, 5% CO2, under a humidified atmosphere for 5 hours. Twenty-three nanoliters of compounds and controls (neutral control DMSO or positive control bortezomib at final concentration of 2.3 µM) were subsequently transferred by Kalypsys pintool. For primary screens, the MIPE collection was tested at 11-point dilutions (final concentrations range from 0.78 nM to 46 µM) and the NPC collection at 8-point dilutions (final concentrations range from 0.59 nM to 46 µM). Compounds tested in follow-up screens were assayed at 11-point dilutions. Cells were incubated for 48 hours, followed by addition of 3 µL of CellTiter-Glo (Promega). After a 15 min incubation at room temperature, samples were analyzed for luminescence intensity using a ViewLux High-throughput CCD imager equipped with clear filters.", "values": [{"smiles": "COC(=O)[C@@H]1[C@H]2C[C@@H]3c4[nH]c5ccccc5c4CCN3C[C@@H]2CC[C@@H]1O", "Potency": "inactive"}, {"smiles": "O=C1NC(=O)[C@@H](c2cn3c4c(cccc24)CCC3)[C@H]1c1c[nH]c2ccccc12", "Potency": "0.148 µM (active)"}, {"smiles": "C#C[C@]1(O)CC[C@@H]2[C@@H]3CCc4cc(O)ccc4[C@H]3CC[C@@]21C", "Potency": "18.7 µM (active)"}, {"smiles": "CNC(=O)c1cccc(-c2ccc3c(N4CCOC[C@H]4C)nc(N4CCOC[C@H]4C)nc3n2)c1", "Potency": "0.833 µM (active)"}, {"smiles": "Cc1noc(-c2ccc(CSCCC(=O)O)cc2)c1NC(=O)OC(C)c1ccccc1Cl", "note": "(stereo not given)", "Potency": "inactive"}, {"smiles": "C#C[C@]1(O)CC[C@@H]2[C@@H]3CCC4=CC(=O)CC[C@@H]4[C@H]3CC[C@@]21CC", "Potency": "inactive"}, {"smiles": "CC(C=CC1=C(C)CCCC1(C)C)=CC=CC(C)=CC(=O)Nc1ccc(O)cc1", "Potency": "27 µM (active)"}, {"smiles": "N#Cc1ccc(COC[C@H]2O[C@@H](n3c(NCc4ccc(Cl)c(Cl)c4)nc4c(N)ncnc43)[C@@H](O)[C@@H]2O)cc1", "Potency": "inactive"}, {"smiles": "CCOC(=O)C=C[C@H](C[C@@H]1CCNC1=O)NC(=O)[C@@H](CC(=O)[C@@H](NC(=O)c1cc(C)on1)C(C)C)Cc1ccc(F)cc1", "Potency": "inactive"}, {"smiles": "C[C@H](NCc1ccc2c(c1)nc(NC(=O)c1ccc(-c3cn[nH]c3)s1)n2CCc1ccccc1)C(C)(C)C", "Potency": "1.18 µM (active)"}, {"smiles": "N=c1ccn2c(n1)O[C@H]1[C@@H](O)[C@@H](CO)O[C@H]12", "Potency": "inactive"}, {"smiles": "Cn1cnc(=N)c2[nH]cnc21", "Potency": "0.743 µM (active)"}, {"smiles": "O=C(C=CC#Cc1cccc(NS(=O)(=O)c2ccccc2)c1)NO", "Potency": "2.35 µM (active)"}, {"smiles": "Nc1nc(=O)n([C@H]2CSC(CO)O2)cc1F", "note": "(stereo not given in full)", "Potency": "inactive"}, {"smiles": "CC[C@H](CC[C@@H](C)[C@H]1CC[C@H]2[C@@H]3CC=C4C[C@@H](O)CC[C@]4(C)[C@@H]3CC[C@]12C)C(C)C", "Potency": "inactive"}, {"smiles": "C=Cc1c(C)c2cc3nc(cc4[nH]c(cc5nc(cc1[nH]2)C(C)=C5CCC(=O)O)c(CCC(=O)OC)c4C)[C@@]1(C)C3=CC=C(C(=O)OC)[C@H]1C(=O)OC", "Potency": "4.69 µM (active)"}, {"smiles": "C=C[C@@H]1CN2CCC1C[C@H]2[C@H](O)c1ccnc2ccc(OC)cc12", "note": "(stereo not given in full)", "Potency": "inactive"}, {"smiles": "O=C(O)CCCCCC(=O)NN=C1CCCC1", "Potency": "inactive"}, {"smiles": "OCC(O)C(O)C(O)CO", "note": "(stereo not given)", "Potency": "inactive"}, {"smiles": "CN(N=O)C(=O)N[C@H]1C(O)OC(CO)[C@@H](O)[C@H]1O", "note": "(stereo not given in full)", "Potency": "inactive"}, {"smiles": "Cc1cc(-c2nnc3n2CCCCC3)c(C)n1-c1ccccc1", "Potency": "inactive"}, {"smiles": "C=CC(=O)Nc1ccc2ncnc(Nc3ccc(OCc4cccc(F)c4)c(Cl)c3)c2c1", "Potency": "0.0296 µM (active)"}, {"smiles": "CCNC(=O)c1cc2c(-c3cc(OCCN4CCCC4)c(Cl)cc3Cl)nc(N)nc2s1", "Potency": "3.72 µM (active)"}, {"smiles": "C=C1C[C@@]2(O)O[C@@]3(C[C@H]2C(C)C)[C@H](C)CC[C@H]13", "Potency": "inactive"}, {"smiles": "COc1cc2c(Nc3ccc(Cl)c(Cl)c3F)ncnc2cc1OCC1C[C@@H]2CN(C)C[C@H]2C1", "Potency": "16.6 µM (active)"}, {"smiles": "COc1ccc(Nc2nccc(NCCO)n2)cc1", "Potency": "inactive"}, {"smiles": "CN(CC(=O)N(Cc1ccc(C2CCCCC2)cc1)c1ccc(C(=O)O)c(O)c1)S(=O)(=O)c1c(F)c(F)c(F)c(F)c1F", "Potency": "16.6 µM (active)"}, {"smiles": "CN[C@H]1[C@@H](O)[C@@H]2O[C@@H]3O[C@H](C)CC(=O)[C@]3(O)O[C@@H]2[C@@H](NC)[C@H]1O", "Potency": "1.87 µM (active)"}, {"smiles": "O=C(O)[C@H](CC(=O)N1C[C@@H]2CCCC[C@H]2C1)Cc1ccccc1", "Potency": "inactive"}, {"smiles": "CCc1nc(-c2cccc(C)c2)c(-c2ccnc(NC(=O)c3ccccc3)c2)s1", "Potency": "16.6 µM (active)"}, {"smiles": "O=C(Nc1ccc(Oc2ccnc3[nH]ccc23)c(F)c1)c1cccn(-c2ccc(F)cc2)c1=O", "Potency": "20.9 µM (active)"}, {"smiles": "CS[C@H]1SC[C@@H]2C(=O)N(C)[C@H](C(C)C)C(=O)OC[C@H](NC(=O)c3cnc4ccccc4n3)C(=O)N[C@H](C)C(=O)N(C)[C@@H]1C(=O)N(C)[C@H](C(C)C)C(=O)OC[C@H](NC(=O)c1cnc3ccccc3n1)C(=O)N[C@H](C)C(=O)N2C", "Potency": "0.0418 µM (active)"}, {"smiles": "COc1ccc(C=Cc2cc(OC)c(OC)c(OC)c2)cc1NC(=O)[C@H](N)CO", "Potency": "0.0105 µM (active)"}, {"smiles": "CC(C)n1cnc2c(NCCc3ccc(O)cc3)nc(-c3csc4ccccc34)nc21", "Potency": "14.8 µM (active)"}, {"smiles": "CC1(C)[C@H](O[C@H]2O[C@H](C(=O)O)[C@@H](O)[C@H](O)[C@H]2O[C@@H]2O[C@H](C(=O)O)[C@@H](O)[C@H](O)[C@H]2O)CC[C@@]2(C)[C@H]1CC[C@]1(C)[C@H]2C(=O)C=C2[C@H]3C[C@@](C)(C(=O)O)CC[C@]3(C)CC[C@]21C", "Potency": "inactive"}, {"smiles": "CC(N[C@H]1CCCC[C@H]1NC(=O)c1ccc(Cl)cc1)c1cccc2ccccc12", "note": "(stereo not given in full)", "Potency": "0.0662 µM (active)"}, {"smiles": "C[C@H]1C[C@H]2[C@@H]3CCC4=CC(=O)C=C[C@]4(C)[C@@H]3C(=O)C[C@]2(C)[C@@]1(O)C(=O)CO", "Potency": "inactive"}, {"smiles": "COc1cc2ncnc(Nc3cccc(Br)c3)c2cc1OC", "Potency": "29.6 µM (active)"}, {"smiles": "N#Cc1cc(NC(=O)Nc2nnc(-c3ccncc3)s2)ccc1-c1cn[nH]c1", "Potency": "inactive"}, {"smiles": "COc1ccc(S(=O)(=O)Nc2cccnc2Nc2ccc(O)cc2)cc1", "Potency": "0.235 µM (active)"}]}]}
